{"source": "PubChem BioAssay AID488969", "about": "(Vanderbilt High Throughput Screening Facility, 2010)", "note": "Whole data set: some 110,000 compounds, median “z-score” near -0.1, cut for the highest 2% near 2. This excerpt belongs to a sample that is enriched for the highest values. The source made the active and inactive calls.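 The calls were made as follows: active = z-score in the third read window above 3 or below -3; inactive = the rest.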", "data": [{"molecular_target": "Metabotropic glutamate receptor 8 (Rattus norvegicus) (UniProt P70579)", "sequence (P70579 whole entry, looked up)": "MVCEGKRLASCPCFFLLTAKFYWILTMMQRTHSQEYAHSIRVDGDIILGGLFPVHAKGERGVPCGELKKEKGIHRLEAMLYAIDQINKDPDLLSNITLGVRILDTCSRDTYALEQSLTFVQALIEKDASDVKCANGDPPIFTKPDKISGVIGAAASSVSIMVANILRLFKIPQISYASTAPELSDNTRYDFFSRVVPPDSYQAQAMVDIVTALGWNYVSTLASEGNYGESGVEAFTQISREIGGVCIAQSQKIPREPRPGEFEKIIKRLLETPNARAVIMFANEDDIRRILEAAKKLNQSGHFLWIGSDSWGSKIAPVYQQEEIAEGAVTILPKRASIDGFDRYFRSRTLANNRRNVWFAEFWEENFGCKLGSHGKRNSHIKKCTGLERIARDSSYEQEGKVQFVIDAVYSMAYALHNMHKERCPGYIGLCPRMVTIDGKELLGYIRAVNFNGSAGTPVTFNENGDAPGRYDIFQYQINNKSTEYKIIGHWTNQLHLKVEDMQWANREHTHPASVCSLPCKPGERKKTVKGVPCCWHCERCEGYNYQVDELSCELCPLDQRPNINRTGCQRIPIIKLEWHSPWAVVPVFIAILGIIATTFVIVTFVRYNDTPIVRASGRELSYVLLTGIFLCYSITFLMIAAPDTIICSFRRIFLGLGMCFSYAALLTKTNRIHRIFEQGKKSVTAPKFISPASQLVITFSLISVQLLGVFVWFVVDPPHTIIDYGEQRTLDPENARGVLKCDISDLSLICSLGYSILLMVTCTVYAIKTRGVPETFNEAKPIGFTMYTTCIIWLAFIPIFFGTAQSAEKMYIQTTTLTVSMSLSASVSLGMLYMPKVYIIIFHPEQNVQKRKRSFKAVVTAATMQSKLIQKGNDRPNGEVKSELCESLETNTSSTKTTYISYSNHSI", "test": "rat mGluR8 modulators via GIRK flux, primary screen, cell-based, thallium flux, HTS (AID 488969)", "settings": "HEK293 rat mGluR8, GIRK (G protein-gated inwardly rectifying potassium channel) thallium flux, FluoZin2; at 10 µM; stronger effect = higher value; submaximal glutamate (EC20) added with thallium", "values": [{"smiles": "CCOC(=O)c1c(C)oc2ccc(O)c(CN(C)C)c12", "z-score": 0.911}, {"smiles": "Cc1[nH]c2ccc(F)cc2c(=O)c1SC(F)(F)C(F)F", "z-score": -1.3}, {"smiles": "CCC(=O)N1CCN(c2nc3ccccc3s2)CC1", "z-score": -0.0557}, {"smiles": "C=CCn1c(SCC(=O)Nc2ccc3c(c2)OCO3)nc2ccccc2c1=O", "z-score": 0.212}, {"smiles": "O=C(O)c1cc(=O)c2cc(Cl)ccc2o1", "z-score": -0.147}, {"smiles": "O=C(CCCCCNc1nc(=S)[nH]c2ccccc12)NCCc1ccccc1", "z-score": 0.302}, {"smiles": "NC(=O)CSc1ncnc2c1cnn2Cc1ccccc1", "z-score": "4.34 (active)"}, {"smiles": "COc1ccc(C)cc1S(=O)(=O)Nc1ccccc1C", "z-score": -0.428}, {"smiles": "O=C(COc1ncnc2sccc12)N1CCc2ccccc2C1", "z-score": 0.0441}, {"smiles": "CC(C)CCN1C(=O)CCC1(C)C(=O)NC1CCCCCCC1", "note": "(centres undefined)", "z-score": -0.383}, {"smiles": "CC(Oc1ccc(Cl)cc1Cl)C(=O)NCCN1CCOCC1", "note": "(centres undefined)", "z-score": 0.00607}, {"smiles": "CN(CCCC(=O)NCc1ccco1)S(=O)(=O)c1ccccc1", "z-score": 2.39}, {"smiles": "CCOP(=O)(OCC)C(Nc1ccccn1)c1ccc(F)cc1", "note": "(centres undefined)", "z-score": -0.18}, {"smiles": "N#C/C(=N\\Nc1ccc(Cl)cc1)C(=N)N1CCCCC1", "z-score": 0.186}, {"smiles": "CC(C)n1c(O)c(N=NC(=O)c2ccccc2NS(=O)(=O)c2cccs2)c2ccccc21", "z-score": -0.411}, {"smiles": "CCCSc1nnc(-c2c[nH]c3ccccc23)n1C", "z-score": 0.341}, {"smiles": "COc1ccccc1N1CCN(S(=O)(=O)c2ccccc2F)CC1", "z-score": -0.52}, {"smiles": "C/C(=N\\NC(=O)OC(C)(C)C)c1cccc([N+](=O)[O-])c1", "z-score": -0.272}, {"smiles": "Cc1ccc(NC(=O)COc2cccnc2[N+](=O)[O-])cc1S(=O)(=O)N1CCCCC1", "z-score": "4.45 (active)"}, {"smiles": "CCN(CC)C(=O)CN(c1ccc2c(c1)OCO2)S(C)(=O)=O", "z-score": 2.51}, {"smiles": "Cc1ccc(NC(=O)CN(C)S(=O)(=O)c2cnc[nH]2)cc1C", "z-score": 2.45}, {"smiles": "CCC(=O)NC(=S)Nc1ccccc1C(F)(F)F", "z-score": 0.0622}, {"smiles": "CCOC(=O)CC1=CSC2=NS(=O)(=O)CCN12", "z-score": -0.784}, {"smiles": "CC1CCCCN1CCNC(=O)c1cc2c(=O)n(C)c3ccccc3c2n1C", "note": "(centres undefined)", "z-score": 1.88}, {"smiles": "CC1CCN(c2ccc(C(=O)Nc3ccc4c(c3)OCO4)cc2[N+](=O)[O-])CC1", "z-score": -0.237}, {"smiles": "COc1ccc(N2CCN(C(=O)CCCn3c(=S)[nH]c4cc5c(cc4c3=O)OCO5)CC2)cc1", "z-score": -0.487}, {"smiles": "CCn1cc(C(=O)NC(=S)Nc2sc3c(c2C(=O)OC)CCCCCC3)cn1", "z-score": -0.247}, {"smiles": "Cc1ccc(C(=O)C(C(=O)/C=C/c2ccccc2)=C2SCCCS2)cc1", "z-score": 0.0319}, {"smiles": "COc1ccc(C(=O)NC2CCCCCC2)cc1S(=O)(=O)N1CCCc2ccccc21", "z-score": -0.00531}, {"smiles": "N=c1c2c(ncn1Cc1ccco1)Oc1c(ccc3ccccc13)C2c1ccccc1", "note": "(centres undefined)", "z-score": 0.538}, {"smiles": "COc1ccc(Nc2cc(C(=O)NCc3ccco3)c3ccccc3n2)cc1", "z-score": -0.00632}, {"smiles": "NNC(=O)c1nnn(-c2nonc2N)c1-c1cccs1", "z-score": -0.0988}, {"smiles": "Cc1cc(C)nc(NS(=O)(=O)c2ccc(N/C=C3\\CCCC3=O)cc2)n1", "z-score": -0.331}, {"smiles": "COc1ccc2nc(N3C(=O)CC(Cc4ccc(Cl)cc4)C3=O)sc2c1", "note": "(centres undefined)", "z-score": -0.21}, {"smiles": "CCc1ccc(/C=C/C(=O)C2C(=O)c3ccccc3C2=O)cc1", "z-score": "3.92 (active)"}, {"smiles": "CCOC(=O)c1nnn(CC(=O)N2N=C(c3cc(C)ccc3C)CC2c2ccc(OC)cc2)c1C(=O)OCC", "note": "(centres undefined)", "z-score": -0.378}, {"smiles": "O=c1c2ccccc2nc(-c2ccccc2)n1/N=C/c1ccc([N+](=O)[O-])cc1", "z-score": "6.71 (active)"}, {"smiles": "c1ccc(-c2c(-c3ccccc3)n(Cc3ccco3)c3ncnc(NCCCn4ccnc4)c23)cc1", "z-score": 2.78}, {"smiles": "CCC(C)(C)n1nnnc1CN1CCN(c2nc3cc(OC)ccc3cc2C#N)CC1", "z-score": -1.2}, {"smiles": "CCCCn1c(SCC(N)=O)nc2c(sc3ccccc32)c1=O", "z-score": "3.23 (active)"}, {"smiles": "Cc1c(N2C(=O)CS/C2=N\\N=C\\c2ccc(Br)cc2)c(=O)n(-c2ccccc2)n1C", "z-score": -0.286}, {"smiles": "S=C(Nc1ccccc1)c1ccccn1", "z-score": 2.52}, {"smiles": "COC1CCCCC1Nc1cc(C)cc(C)c1", "note": "(centres undefined)", "z-score": -0.0687}, {"smiles": "O=C(Oc1ccc([N+](=O)[O-])cc1)c1cccnc1", "z-score": -0.0965}, {"smiles": "O=C(O)c1ccccc1C(=O)Nc1n[nH]c(=S)s1", "z-score": -0.153}, {"smiles": "CCN(CC)S(=O)(=O)c1csc(C(=O)OCC(=O)c2ccccc2)c1", "z-score": -0.217}, {"smiles": "Cc1ccc(OCC(=O)NNC(=O)C(=O)NC(C)(C)C)cc1", "z-score": 2.61}, {"smiles": "O=C1CN(C(=O)CSc2nc3cc(Cl)ccc3c(=O)n2Cc2ccccc2)c2ccccc2N1", "z-score": "7.11 (active)"}, {"smiles": "Cc1ccc(SCCCn2cncn2)cc1", "z-score": -0.0811}, {"smiles": "Cc1nn(CC(O)COc2ccc3c(c2)CCC3)c(C)c1C", "note": "(centres undefined)", "z-score": -0.0908}, {"smiles": "S=c1[nH]cc(-c2ccc(Cl)cc2)n1-c1ccccc1", "z-score": 1.94}, {"smiles": "Cc1c(NC(=O)N(C)C)c(=O)n(-c2ccccc2)n1C", "z-score": -0.0915}, {"smiles": "O=C(CCNC(=O)c1ccccc1Cl)NCC12CC3CC(CC(C3)C1)C2", "z-score": -0.16}, {"smiles": "Cn1cc(-c2nnnn2-c2ccc(Cl)cc2)c(C(F)(F)F)n1", "z-score": 0.131}, {"smiles": "Cc1cc(NC(=O)CSc2nc(C3CC3)nc3sc4c(c23)CCC(C)C4)no1", "note": "(centres undefined)", "z-score": 0.482}, {"smiles": "Cc1cccc(N2CCN(C(=O)Cn3cnc4c3c(=O)n(C)c(=O)n4C)CC2)c1C", "z-score": -0.973}, {"smiles": "O=C(CSc1nnc(-c2ccc(F)cc2)o1)Nc1ccccc1N1CCOCC1", "z-score": -0.906}, {"smiles": "O=C(NS(=O)(=O)c1ccccc1)c1ccccc1O", "z-score": 0.0922}, {"smiles": "COC(=O)c1sc(Nc2ccccc2)nc1C", "z-score": -0.75}, {"smiles": "CC(C)Cn1c(N)c(C(=O)CSc2nnnn2C)c(=O)n(C)c1=O", "z-score": -0.302}, {"smiles": "S=C(Nc1ccccc1)Nc1ccc(OCc2ccc(Cl)cc2Cl)cc1", "z-score": -0.223}, {"smiles": "C=CCONC(=O)c1cc(OCC(F)(F)F)ccc1OCC(F)(F)F", "z-score": -0.0898}, {"smiles": "COc1cccc(NC(=S)N/N=C2/CCCCc3ccccc32)c1", "z-score": "8.28 (active)"}, {"smiles": "COc1ccccc1NC(=O)c1ccc(S(=O)(=O)N2CCOCC2)cc1", "z-score": 0.986}, {"smiles": "COc1ccc(OC)c(NC(=O)c2ccccc2NS(=O)(=O)c2cccc3cccnc23)c1", "z-score": 0.685}, {"smiles": "S=c1[nH]nc(-c2ccco2)n1/N=C/c1cccc(Cl)c1Cl", "z-score": "5.73 (active)"}, {"smiles": "c1ccc(-n2nnnc2NC2CCCCC2)cc1", "z-score": -0.018}, {"smiles": "O=C(Nc1ccc2nc3ccccc3nc2c1)c1ccccc1", "z-score": -0.114}, {"smiles": "CCc1ccc(/C=C\\C(=O)N2CCc3ccccc3C2)cc1", "z-score": -0.105}, {"smiles": "CCOC(=O)N1CCN(C(=O)CSCC(=O)Nc2nc(-c3ccc4c(c3)OCO4)cs2)CC1", "z-score": -0.296}, {"smiles": "CNC(=O)c1c(N)sc2c1CCCCC2", "z-score": 0.209}, {"smiles": "CC(C)NC(=O)CCCn1c(=S)[nH]c2cc3c(cc2c1=O)OCO3", "z-score": 0.566}, {"smiles": "CC/C(=N\\NC(=S)Nc1ccc(OC)cc1)c1ccc(OC(F)F)cc1", "z-score": "7.5 (active)"}, {"smiles": "S=c1[nH]nc(-c2cc3c(s2)-c2ccccc2CC3)o1", "z-score": "16.3 (active)"}, {"smiles": "COc1ccc(-n2c(=O)[nH]cc(C(=O)Nc3ccccc3)c2=O)cc1", "z-score": 0.241}, {"smiles": "COc1cc(C(=O)Nc2nnc(C)s2)cc(OC)c1OC", "z-score": 0.381}, {"smiles": "CCNC(=O)CSc1nc2cc([N+](=O)[O-])ccc2n1-c1cccc(C(F)(F)F)c1", "z-score": -0.0324}, {"smiles": "S=c1nn[nH]n1C12CC3CC(CC(C3)C1)C2", "z-score": 2.46}, {"smiles": "O=C(NC1CCCC1)C(c1cccnc1)N(C(=O)c1csnn1)C1CCCC1", "note": "(centres undefined)", "z-score": -0.145}]}]}
